Results taken from PubChem BioAssay (NCATS).
Inconclusive results are not listed. Values without a mark were called inactive. Calls of active or inactive are those of the source. Calls follow the shape of the dose curve; as a rule, active = well fitted inhibition curve with a large enough effect; inconclusive = small, poorly fitted or top-dose-only effect; inactive = flat fitted curve, though single readings scatter.

tested on: CP247; test: qHTS profiling for inhibitors of Plasmodium falciparum proliferation (AID 504749); also: nearly all actives have a fitted effect of over 60% in size;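 as to activity, negative = inhibition: 0% = DMSO vehicle and full inhibition = artemisinin control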; settings: P. falciparum in erythrocytes, SYBR Green DNA, 72 h; series mostly up to 12.8 µM; activity, negative = inhibition: at the top concentration
Procedure, shortened: (§1)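 P. falciparum-infected erythrocytes (0.3% parasitemia, 2.5% hematocrit final) were exposed to compounds for 72 h at 37 C in 5% CO2, then lysed with SYBR Green buffer overnight at room temperature; parasite DNA fluorescence was normalized to artemisinin and DMSO controls.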
Potency is read from the fitted curve at half-maximal effect.

Structure (SMILES)	activity, negative = inhibition [%]	Potency
CCO[C@H]1O[C@@H]([C@H](COCc2ccccc2)OCc2ccccc2)[C@@H](OCc2ccccc2)[C@H]1O	1.23	
COc1cc(N[C@@H](C)CCCN)c2ncccc2c1		3550 nM (active)
C=Cc1c(C)c2cc3nc(cc4[nH]c(cc5nc(cc1[nH]2)C(C)=C5CCC(=O)O)c(CCC(=O)OC)c4C)[C@@]1(C)C3=CC=C(C(=O)OC)[C@H]1C(=O)OC (tested in a mixture with another compound)		10000 nM (active)
O=C(OC[C@@H](O)CO)c1ccccc1Nc1ccnc2cc(Cl)ccc12	-10.6	
CO[C@]1(NC(=O)[C@H](C(=O)O)c2ccc(O)cc2)C(=O)N2C(C(=O)O)=C(CSc3nnnn3C)CO[C@H]21	7.03	
COc1ccc2c(c1)N(C[C@@H](C)CN(C)C)c1ccccc1S2	-13.3	
CCC(=O)[C@@]1(C)[C@H](C)C[C@@H]2[C@@H]3CCC4=CC(=O)C=C[C@@]4(C)[C@H]3[C@H](O)C[C@]21C	12.4	
CCC(C)(C)C(=O)O[C@@H]1C[C@H](C)C=C2C=C[C@H](C)[C@@H](CC[C@H]3C[C@@H](O)CC(=O)O3)[C@H]21	-0.002	
CC=C(/C(=C/C)c1ccc(O)cc1)c1ccc(O)cc1	7.07	
CC1(C)S[C@@H]2[C@H](NC(=O)[C@@H](N)c3ccccc3)C(=O)N2[C@H]1C(=O)O[C@H]1OC(=O)c2ccccc21	7.32	

tested on: CP250; test: as above; settings: P. falciparum in erythrocytes, SYBR Green DNA, 72 h; series mostly up to 12.8 µM; activity, negative = inhibition: at the top concentration
Procedure, shortened: as §1

Structure (SMILES)	activity, negative = inhibition [%]	Potency
CCO[C@H]1O[C@@H]([C@H](COCc2ccccc2)OCc2ccccc2)[C@@H](OCc2ccccc2)[C@H]1O	-5.22	
COc1cc(N[C@@H](C)CCCN)c2ncccc2c1		1260 nM (active)
C=Cc1c(C)c2cc3nc(cc4[nH]c(cc5nc(cc1[nH]2)C(C)=C5CCC(=O)O)c(CCC(=O)OC)c4C)[C@@]1(C)C3=CC=C(C(=O)OC)[C@H]1C(=O)OC (tested in a mixture with another compound)		10000 nM (active)
O=C(OC[C@@H](O)CO)c1ccccc1Nc1ccnc2cc(Cl)ccc12	-2.58	
CO[C@]1(NC(=O)[C@H](C(=O)O)c2ccc(O)cc2)C(=O)N2C(C(=O)O)=C(CSc3nnnn3C)CO[C@H]21	0.629	
COc1ccc2c(c1)N(C[C@@H](C)CN(C)C)c1ccccc1S2	-2.91	
CCC(=O)[C@@]1(C)[C@H](C)C[C@@H]2[C@@H]3CCC4=CC(=O)C=C[C@@]4(C)[C@H]3[C@H](O)C[C@]21C	5.84	
CCC(C)(C)C(=O)O[C@@H]1C[C@H](C)C=C2C=C[C@H](C)[C@@H](CC[C@H]3C[C@@H](O)CC(=O)O3)[C@H]21	-11.3	
CC=C(/C(=C/C)c1ccc(O)cc1)c1ccc(O)cc1	10.3	
CC1(C)S[C@@H]2[C@H](NC(=O)[C@@H](N)c3ccccc3)C(=O)N2[C@H]1C(=O)O[C@H]1OC(=O)c2ccccc21	-20.6	

tested on: CP252; test: as above; settings: P. falciparum in erythrocytes, SYBR Green DNA, 72 h; series mostly up to 12.8 µM; activity, negative = inhibition: at the top concentration
Procedure, shortened: as §1

Structure (SMILES)	activity, negative = inhibition [%]	Potency
CCO[C@H]1O[C@@H]([C@H](COCc2ccccc2)OCc2ccccc2)[C@@H](OCc2ccccc2)[C@H]1O	-15.6	
COc1cc(N[C@@H](C)CCCN)c2ncccc2c1		1260 nM (active)
O=C(OC[C@@H](O)CO)c1ccccc1Nc1ccnc2cc(Cl)ccc12	-6.34	
CO[C@]1(NC(=O)[C@H](C(=O)O)c2ccc(O)cc2)C(=O)N2C(C(=O)O)=C(CSc3nnnn3C)CO[C@H]21	6.22	
COc1ccc2c(c1)N(C[C@@H](C)CN(C)C)c1ccccc1S2	-8.17	
CCC(=O)[C@@]1(C)[C@H](C)C[C@@H]2[C@@H]3CCC4=CC(=O)C=C[C@@]4(C)[C@H]3[C@H](O)C[C@]21C	1.12	
CCC(C)(C)C(=O)O[C@@H]1C[C@H](C)C=C2C=C[C@H](C)[C@@H](CC[C@H]3C[C@@H](O)CC(=O)O3)[C@H]21	-2.41	
CC=C(/C(=C/C)c1ccc(O)cc1)c1ccc(O)cc1	0.408	
CC1(C)S[C@@H]2[C@H](NC(=O)[C@@H](N)c3ccccc3)C(=O)N2[C@H]1C(=O)O[C@H]1OC(=O)c2ccccc21	0.97	

tested on: CP256; test: as above; settings: P. falciparum in erythrocytes, SYBR Green DNA, 72 h; series mostly up to 12.8 µM; activity, negative = inhibition: at the top concentration
Procedure, shortened: as §1

Structure (SMILES)	Potency	activity, negative = inhibition [%]
COc1cc(N[C@@H](C)CCCN)c2ncccc2c1	1260 nM (active)	
CO[C@]1(NC(=O)[C@H](C(=O)O)c2ccc(O)cc2)C(=O)N2C(C(=O)O)=C(CSc3nnnn3C)CO[C@H]21		3.98
COc1ccc2c(c1)N(C[C@@H](C)CN(C)C)c1ccccc1S2		-11.1
CCC(=O)[C@@]1(C)[C@H](C)C[C@@H]2[C@@H]3CCC4=CC(=O)C=C[C@@]4(C)[C@H]3[C@H](O)C[C@]21C		5.94
CCC(C)(C)C(=O)O[C@@H]1C[C@H](C)C=C2C=C[C@H](C)[C@@H](CC[C@H]3C[C@@H](O)CC(=O)O3)[C@H]21		-3.52
CCN(CC)[C@@H](C)CN1c2ccccc2Sc2ccccc21		-15.7
CC=C(/C(=C/C)c1ccc(O)cc1)c1ccc(O)cc1		5.77
CC1(C)S[C@@H]2[C@H](NC(=O)[C@@H](N)c3ccccc3)C(=O)N2[C@H]1C(=O)O[C@H]1OC(=O)c2ccccc21		8.11
